IL-1B inflam inh = qHTS for Inhibitors of Inflammasome Signaling: IL-1-beta AlphaLISA Primary Screen; activity change, % at 57.5 µM; AID 743279, 2014; 360,000 tested, 4.7% active; THP-1 LPS/ATP IL-1B secretion, AlphaLISA, 16 h; stronger effect = lower value; in the data active means activity change below about -50%; inconclusive means mostly about -30% to -49%
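THP-1 cells pretreated 1 hr with compounds (up to 57.5 uM final), then stimulated with LPS (250 ng/mL final) plus ATP (1.25 mM final); secreted IL-1B measured by AlphaLISA after 16 hr, decreased signal indicating inhibition.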
DT40 TDP1 CPT = qHTS for Inhibitors of human tyrosyl-DNA phosphodiesterase 1 (TDP1): qHTS in cells in presence of CPT; chicken DT40 Tdp1-/-;hTDP1 cells + 20 nM CPT, ATP luminescence, 48 h; Potency, µM (titrated, usually from 46.2 µM), without a hit: top-dose activity change, negative = growth inhibition, hits mostly inhibitors; 420,000 tested, 12% active; further: potency means the concentration at half of the fitted maximal effect; nearly all actives have a fitted effect of over 55% in size
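Chicken DT40 Tdp1-/- cells stably complemented with human TDP1 were seeded at 400 cells/well in medium containing 20 nM camptothecin, exposed to pin-transferred compounds, and grown at 37 °C for at least 48 hr. Viability was read as ATP luminescence.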
ELG1 repair inh = qHTS screen for small molecules that inhibit ELG1-dependent DNA repair in human embryonic kidney (HEK293T) cells expressing luciferase-tagged ELG1 | 330,000 tested, 2.3% active | AID 504467, 2011 | HEK293T ELG1-luciferase reporter, luminescence, 16 h; DNA damage induced by 5-fluorouridine | Potency, µM (highest dose often 46.1 µM), without a hit: top-dose activity change, negative = inhibition, most hits filed as inhibitors; further: potency means the concentration at half of the fitted maximal effect; nearly all actives have a fitted effect of over 55% in size
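Luminescence from the luciferase reporter, measured 30 min after ONE-Glo reagent at room temperature, was the read-out. Beforehand, 2,000 cells per well were exposed for 16 hr at 37 °C to 5-fluorouridine together with compound or vehicle.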
DT40 TDP1 no CPT = qHTS for Inhibitors of human tyrosyl-DNA phosphodiesterase 1 (TDP1): qHTS in cells in absence of CPT; DT40 Tdp1-/- hTDP1 cells, no CPT, ATP luminescence, 48 h; Potency, µM (series often up to 46.2 µM), inactives show top-dose activity change, negative = growth inhibition, actives largely listed as inhibitors; 420,000 tested, 15% active; further: potency means the concentration at half of the fitted maximal effect; nearly all actives have a fitted effect of over 55% in size
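No-CPT arm: Tdp1-/-;hTDP1 DT40 cells (400/well) plus compounds, incubated ≥48 hr at 37 °C. Readout CellTiter-Glo luminescence.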
Giardia killer = Small Molecules that selectively kill Giardia lamblia: qHTS; Giardia lamblia trophozoite viability; activity change, % at 7.66 µM, hits read low; 340,000 tested, 0.15% active; AID 540267, 2011; in the data active means activity change below about -80%; inconclusive means between about -30% and that limit;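 further: parasites exposed to compound for two days anaerobically before the ATP read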
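Each well holds 100 Giardia trophozoites and compound. After two days (48 hrs) at 37 deg C in anaerobic conditions, ATP is quantified by luminescence.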
TDP1 inh = qHTS Assay for Inhibitors of Tyrosyl-DNA Phosphodiesterase (TDP1); Tyrosyl-DNA phosphodiesterase 1 (Homo sapiens), Q9NUW8; recombinant TDP1, AlphaScreen DNA substrate cleavage; Potency, µM (series often up to 130 µM), inactives show top-dose activity change, negative = inhibition, most hits filed as inhibitors; 350,000 tested, 0.28% active; further: potency means the concentration at half of the fitted maximal effect; nearly all actives have a fitted effect of over 40% in size
Target sequence (Q9NUW8 whole entry, looked up): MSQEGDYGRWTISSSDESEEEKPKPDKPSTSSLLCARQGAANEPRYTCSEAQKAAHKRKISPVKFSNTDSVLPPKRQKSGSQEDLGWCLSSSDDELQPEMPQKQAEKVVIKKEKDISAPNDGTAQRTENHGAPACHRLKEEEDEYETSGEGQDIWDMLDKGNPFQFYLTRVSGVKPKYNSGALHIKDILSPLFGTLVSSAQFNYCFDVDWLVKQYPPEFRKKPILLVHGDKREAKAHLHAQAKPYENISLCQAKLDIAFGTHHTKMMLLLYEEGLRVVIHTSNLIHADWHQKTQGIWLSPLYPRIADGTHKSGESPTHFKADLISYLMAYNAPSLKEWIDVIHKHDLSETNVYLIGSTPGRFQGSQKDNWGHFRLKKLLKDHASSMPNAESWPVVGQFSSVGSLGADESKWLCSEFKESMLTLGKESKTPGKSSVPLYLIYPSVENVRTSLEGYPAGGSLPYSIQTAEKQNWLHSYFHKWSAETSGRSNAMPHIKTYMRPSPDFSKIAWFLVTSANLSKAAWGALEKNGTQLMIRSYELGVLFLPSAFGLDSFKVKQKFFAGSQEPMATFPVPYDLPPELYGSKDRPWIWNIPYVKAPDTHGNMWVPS
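Signal: AlphaScreen proximity between streptavidin donor and anti-FITC acceptor beads on intact substrate. Reaction: Tdp1 1 nM, substrate 15 nM final, 5 min RT after 15 min compound preincubation.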
* marks the source's active call; other numbers are inactive results; i = inactive; u = inconclusive; x = not tested or not shown; [ ] = dose if it differs, or a comment. Compounds with a hit are over-represented: about 19% of the library has one in this group of screens. Unless noted, the call rests on the fitted dose curve; in most records, active means well fitted curve in the direction sought with a large enough effect; inconclusive means small, poorly fitted or top-dose-only effect, or another doubt; inactive means no such curve, though single readings can be large; an effect the other way counts as inactive or inconclusive. On the % scale 0 is the no-effect control and ±100 the full control effect.

SMILES	IL-1B inflam inh	DT40 TDP1 CPT	ELG1 repair inh	DT40 TDP1 no CPT	Giardia killer	TDP1 inh
N/C(=N\NS(=O)(=O)c1ccc(Cl)cc1)c1ccccn1	11.2	-7.6%	x	-6.5%	1.0	x
CC1=C(C(=O)N2CCCC(N3CCN(c4cccc(C(F)(F)F)c4)CC3)C2)OCCO1 (configuration not stated)	1.0	u	-17.5%	u	-18.9	2.0%
COc1ccc(-c2c(-c3cccc(C)c3)oc3ccc(-c4ccc5c(c4)OCO5)cc23)cn1	-7.2	u	x	8.2µM*	2.2	x
CCC(O)(c1ccccc1)C(CN1CCOCC1)c1ccccc1 (configuration not stated)	-4.0	u	13.1%	-21.0%	21.3	x
CCNC(=O)C1(C)CCN(Cc2cccc(Oc3ccccc3)c2)C1 (configuration not stated)	0.6	u	x	16.4µM*	x	x
CCN1CCC(N(Cc2ccc(F)cc2)C(=O)Nc2cc(Cl)ccc2C(=O)OC)CC1	x	-13.6%	x	-5.4%	x	-2.5%
Cc1ccc(S(=O)(=O)N2C[C@@H]3[C@H]4CC[C@H](C4)[C@@H]3[C@@H](C)[C@H]2C#N)cc1	18.1	20.6µM*	-1.5%	u	-11.0	-1.2%[56.1 µM]
Cn1cccc1-c1cc2n(n1)CCC(=O)N2CCCC(=O)NCc1ccc(F)cc1	x	-18.5%	x	-9.9%	x	6.5%
Cc1cccc(N2CCN(C(c3cccs3)c3nnnn3C(C)(C)C)CC2)c1C (configuration not stated)	-3.2	18.4µM*	u	22.4µM*	8.2	2.9%
COc1ccccc1NC(=O)c1ccccc1C(=O)Nc1ccccc1OC	-67.3*	u	-15.1%	u	-0.7	4.4%[56.1 µM]
COc1ccccc1Nc1nc2ccc(Cl)cc2nc1-n1nc(C)cc1C	x	-3.3%	x	0.6%	x	2.5%
Cc1cccn2c(=O)cc(COc3cccc(NC(=O)c4cccc(Cl)c4)c3)nc12	x	0.7%	x	1.3%	x	-2.7%
O=C(N/N=C/c1cccnc1)c1cc(-c2ccccc2Cl)nc2ccccc12	i	u	-8.5%	4.61µM*	8.6	7.4%[56.1 µM]
C/C(CC(=O)Nc1c(Cl)cccc1C(F)(F)F)=N\NC(=O)c1cnccn1	-1.5	u	x	2.6%	29.0	x
COC(=O)c1ccc(CN2CCCC(CO)(Cc3ccccc3F)C2)cc1 (configuration not stated)	2.3	-25.7%	-1.5%	-8.4%	-8.9	x
CNC(=O)c1c(NC(=O)c2ccc(S(=O)(=O)N3CCCC(C)C3)cc2)sc2c1CCC2 (configuration not stated)	x	20.6µM*	x	18.4µM*	x	1.1%
O=S(Cc1cc(Sc2ccccc2)nc(-c2ccccc2)n1)c1ccccc1 (configuration not stated)	-7.3	u	u	16.4µM*	-4.8	1.0%
CCOC(=O)C1=C(C)OC(=Cc2ccccc2)C1=O	31.6	-105.8%	x	0.0092µM*	x	x
CCOc1ccc(C(=O)NCc2ccc3c(c2)CCN3C(=O)c2ccc(Cl)cc2)cc1	x	-7.5%	x	2.1%	x	3.4%
C[C@@H](OC(=O)c1[nH]cnc1C(=O)NCc1ccc(CNC(=O)OC(C)(C)C)cc1)c1ccccc1	-21.1	20.6µM*	13µM*	16.4µM*	20.1	4.6%
CCN(CC)S(=O)(=O)c1cccc(NC(=O)c2ccc(Br)cc2)c1	-70.3*	u	u	20.6µM*	20.1	4.8%
COc1ccc(/C=C(\C#N)C(=O)NCCc2ccccc2)cc1OCc1ccccc1	-24.9	u	u	16.4µM*	13.9	2.8%
CCCN1C2=NCCN2c2cc(C)c(C)cc21	0.3	-27.3%	-6.4%	23.1µM*	4.6	2.0%
COc1ccc(C(=O)NCc2ccc3c(c2)CCN3C(=O)c2ccccc2)cc1	x	23.1µM*	x	23.1µM*	x	-0.5%
COc1nc(N)c(C#N)c(-c2ccc(N(C)CCC#N)cc2)c1C#N	u	18.4µM*	16.4µM*	7.31µM*	8.8	x
SMILES	IL-1B inflam inh	DT40 TDP1 CPT	ELG1 repair inh	DT40 TDP1 no CPT	Giardia killer	TDP1 inh
COc1ccc(OC)c(NC(=O)N2CC3CCCN3c3ccccc32)c1 (configuration not stated)	x	u	x	23.1µM*	x	10.5%
O=C(Nc1cc(-c2ccc(Cl)cc2)no1)c1ccc(F)cc1	x	-10.2%	x	-5.8%	x	7.4%
Cc1cc(OC(C)C(=O)Nc2c(C(=O)c3ccc(F)cc3)oc3ccccc23)ccc1Cl (configuration not stated)	x	u	x	u	x	-1.1%
CC1(C)COCN1S(=O)(=O)c1ccc(C(=O)Nc2nnc(-c3ccc(Cl)s3)o2)cc1	60.7	3.98µM*	u	4.47µM*	3.9	2.4%
CC(C)Oc1cccc(C(=O)NC(=S)Nc2ccccc2)c1	-25.4	u	u	u	1.1	5.3%
C[C@H](C(=O)OCO/N=[N+](\[O-])N1CCCC1)c1cccc2ccccc12	x	x	x	x	-14.7	2.6%
COc1ccc(-n2cc(CNCC3CC(=O)N(C4CC4)C3)c(-c3ccccc3Cl)n2)cc1 (configuration not stated)	u	16.4µM*	-2.4%	23.1µM*	12.2	0.0%
Cc1cccn2c(CN(C)CC3Cc4ccccc4O3)c(C(=O)N3CCCCC3)nc12 (configuration not stated)	18.9	-19.4%	-4.2%	2.7%	-6.0	x
CCCCC1=CC2=C(c3ccco3)C(=O)C(C)(OC(=O)c3ccc(OC)cc3)C(=O)C2=CN1c1ccccc1 (configuration not stated)	10.0	23.1µM*	-1.0%	u	9.7	4.4%[21 µM]
O=c1cc2oc3cc(O)c(O)cc3c(-c3ccccc3[N+](=O)[O-])c-2cc1O	-7.2	20.6µM*	20.6µM*	23.1µM*	u	x
Cc1ccc(C)c(N2CCN(C(=O)c3ccc4nc(N5CCOCC5)sc4c3)CC2)c1	22.5	u	u	13µM*	-14.4	4.6%
COc1ccc(NCc2cccn2-c2nnc(N3CCOCC3)s2)c(OC)c1	x	-26.3%	x	-22.0%	x	2.1%
COc1ccc(Nc2ncc(C(=O)Nc3ccc(F)cc3F)c3ccccc23)cc1	x	13µM*	x	18.4µM*	x	8.8%
CCC1=Nc2cc(C(=O)NC(C)c3ccccc3)ccc2Sc2ccc(Cl)cc21 (configuration not stated)	x	16.4µM*	x	u	x	7.5%
C[C@@H]1CN([C@H](C)CO)C(=O)CCCn2cc(nn2)CO[C@H]1CN(C)C(=O)c1ccncc1	-5.4	-2.3%	x	-12.0%	x	x
O=C(N/N=C/c1cccs1)C1CC(=O)N(c2ccccc2)C1 (configuration not stated)	-21.0	-4.1%	19.2%	-20.1%	1.4	7.1%

Screening data deposited in PubChem BioAssay by National Center for Advancing Translational Sciences (NCATS).
